A selection: hits, their analogues and other compounds. The true share with any hit is near 11%.
ERK AVP inh = inhibitors of vasopressin-stimulated ERK signaling pathway | HEK293-V1b, vasopressin-stimulated pERK AlphaScreen | Potency, µM (top dose mostly 57.5 µM), for the others: top-dose activity, negative = inhibition, most hits filed as inhibitors | AID 995 | actives 0.99% (n = 72,000); also: nearly all actives have a fitted effect of over 55% in size
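Overnight-seeded V1b-HEK293 cells in 1% FBS got compound, then vasopressin (25 nM final, 5 min, 37C), then lysis buffer. AlphaScreen detection of phospho-ERK; activity normalized to basal and full-stimulation controls.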
FLuc inh = firefly luciferase inhibition; P08659; purified firefly luciferase, luminescence, 8 min; Potency, µM (top dose mostly 57.1 µM), inactives show at the top dose activity change, negative = inhibition, actives largely listed as inhibitors; actives 2.2% (n = 72,000); AID 411; also: nearly all actives have a fitted effect of over 40% in size
Target sequence (P08659 whole entry, looked up): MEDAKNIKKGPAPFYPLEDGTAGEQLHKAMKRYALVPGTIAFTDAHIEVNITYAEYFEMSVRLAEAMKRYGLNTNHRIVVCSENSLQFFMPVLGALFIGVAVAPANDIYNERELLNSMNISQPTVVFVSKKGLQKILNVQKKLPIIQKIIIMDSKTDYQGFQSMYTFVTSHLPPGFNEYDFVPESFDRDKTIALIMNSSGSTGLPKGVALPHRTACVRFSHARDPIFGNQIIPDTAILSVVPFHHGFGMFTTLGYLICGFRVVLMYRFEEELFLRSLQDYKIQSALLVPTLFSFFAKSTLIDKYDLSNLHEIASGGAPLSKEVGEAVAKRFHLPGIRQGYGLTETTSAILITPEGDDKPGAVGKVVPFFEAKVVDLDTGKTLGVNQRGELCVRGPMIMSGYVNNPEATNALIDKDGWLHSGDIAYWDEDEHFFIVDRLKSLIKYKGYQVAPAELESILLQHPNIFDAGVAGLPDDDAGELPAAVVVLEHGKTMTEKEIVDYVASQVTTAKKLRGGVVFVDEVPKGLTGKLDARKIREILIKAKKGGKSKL
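Luminescence read-out after 8 min at room temperature; enzyme reaction used luciferin plus 10 uM ATP (linear range) in imidazole buffer pH 7.2 with KCl, MgCl2, Tween 20 and BSA. Each sample was run as a titration.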
ALOX15 inhib = 15-hLO (ALOX15) enzyme inhibition; P16050; purified 15hLO-1, xylenol orange hydroperoxide absorbance; Potency, µM (highest dose often 57.1 µM), for inactives: at the top dose activity change, negative = inhibition, usual class: inhibitors; actives 1.4% (n = 74,000); AID 887; also: nearly all actives have a fitted effect of over 55% in size
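Quantitative HTS in 25 mM Hepes pH 7.5 containing 0.01% Triton X-100: human 15hLO-1 at 40 nM, arachidonic acid at 50 uM, 6 min turnover. Product quantified via ferrous oxidation/xylenol orange, 573:405 nm absorbance ratio.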
Bst PK mod = alters activity of Bacillus stearothermophilus pyruvate kinase; actives 1.2% (n = 51,000); purified pyruvate kinase, luminescence ATP production; ribose 5-phosphate activator present at AC10; Potency, µM; AID 361; in the data active = potency below about 11 µM; inconclusive = mostly about 12 µM to 25 µM;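 the screen sought inhibitors and activators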;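 also: scaled between full activation by ribose 5 phosphate and full inhibition by luteolin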
HSD17B inh = blocks hydroxysteroid 17-beta dehydrogenase activity; Q99714; recombinant HSD17B10, NADH fluorescence kinetic; Potency, µM (series often up to 57.1 µM), for the others: top-dose activity change, negative = inhibition, actives largely listed as inhibitors; actives 7.6% (n = 75,000); AID 893;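 also: the protocol describes HADH2 (HSD17B10) and not the HSD17B4 of the title; nearly all actives have a fitted effect of over 70% in size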
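Enzyme plus compound, 15 min room temperature; substrate mix added (NAD+ 1 mM, beta-hydroxybutyryl-CoA 90 uM final); plates read kinetically for NADH fluorescence. HADH2 was His-tagged, E. coli-derived, 20 nM.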
HADH2 inh = blocks human hydroxyacyl-CoA dehydrogenase type II | recombinant HADH2, NADH fluorescence, beta-hydroxybutyryl-CoA | actives 3.4% (n = 73,000) | Potency, µM (series often up to 57.1 µM), inactives show top-dose activity change, negative = inhibition, actives largely listed as inhibitors | Q99714; also: nearly all actives have a fitted effect of over 60% in size
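NADH fluorescence (ex 360/em 450 nm) read every 30 s for 4 min; activity taken as last-minus-first time point difference. Enzyme 20 nM, NAD+ 1 mM, beta-hydroxybutyryl-CoA 90 uM, pH 9.0 Tris buffer.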
* hit, by the source's call; i = inactive; u = inconclusive; x = no result given; [ ] = remark or other dose. Unless noted, calls follow the shape of the dose curve; as a rule, active = well fitted curve in the direction sought with a large enough effect; inconclusive = small, poorly fitted or top-dose-only effect, or another doubt; inactive = no such curve, though single readings can be large; an effect the other way counts as inactive or inconclusive. Unless noted, % is scaled to controls: 0 for no effect and ±100 for the full control effect; potency is read from the fitted curve at half-maximal effect.

SMILES	ERK AVP inh	FLuc inh	ALOX15 inhib	Bst PK mod	HSD17B inh	HADH2 inh
CN(C)c1ccc(-c2cncnc2NCCc2cnc[nH]2)cc1	-26.8%	-0.7%[2.29 µM]	14.3%	x	0.6%	10.3%
COc1ccccc1NC(=O)N1CCc2[nH]c3ccc(Cl)cc3c2C1	25.1µM*	-8.7%	u	x	-8.2%	3.3%
Cc1cc(N2CCN(C(=O)c3ccco3)CC2)n2nc(-c3cccc(Cl)c3)cc2n1	25.1µM*	-2.3%	-5.1%	>57	10µM*	u
CC(C)(C)OC(=O)C1=NOC2(C=CC(=O)C=C2)C1	7.8%[11.5 µM]	x	-11.5%[11.4 µM]	x	-5.8%[11.4 µM]	u
Cc1nn(-c2nc3ccccc3s2)c(N)c1Sc1ccc(F)cc1	-1.8%	0.7%	-1.5%	>57	2.1%	11.5%
COC(=O)NC(c1ccc(Cl)cc1)C(C(C)=O)C(=O)OC (configuration not stated)	-0.5%[11.5 µM]	x	12.4%[11.4 µM]	x	2.5%[11.4 µM]	2.5%[11.4 µM]
Nc1nc(SCc2ccccc2[N+](=O)[O-])c2[nH]cnc2n1	-18.0%[11.5 µM]	2.2%[11.4 µM]	-5.9%[11.4 µM]	x	4.0%[11.4 µM]	-1.6%[11.4 µM]
CCOc1c(C)cc(-c2ncccc2O)cc1C	31.3%	-7.9%	0.0%	>57	25.1µM*	25.1µM*
CC1CCN(CC[S-])CC1.O.O.[Cl][Pt]	-15.8%[11.5 µM]	0.3%[11.4 µM]	u	x	-6.9%[11.4 µM]	u
C=CCn1c(=N)c(C(=O)OCC)cc2c(=O)n3cc(C)ccc3nc21	-16.2%	-4.8%	4.1%	x	25.1µM*	31.6µM*
CC(C)CCNC(=O)c1cnn2c(C(F)(F)F)cc(-c3ccco3)nc12	-14.1%	-0.8%	u	>57	31.6µM*	5.2%
COc1ncc2nc(CCc3ccccc3)c(=O)n(-c3ccccc3)c2n1	-19.0%	-3.1%[11.4 µM]	-5.1%	x	-2.9%	-1.6%
COc1ccc(OC)c(NC(=O)c2cc3ccccc3o2)c1	-6.1%	-20.3%	-6.6%	x	47.9%	-6.1%
O=C(NC1=NCCS1)Nc1ccccc1	11.1%	15.8µM*	15.8%	i	4.4%	6.7%
CC(=O)OC1CC2(C)C(=O)CCC2C2CCc3cc(O)ccc3C12 (configuration not stated)	23.7%	-0.7%	-6.8%	>57	9.0%	12.6µM*
CC(=O)Nc1cccc(NC(=O)c2c(-c3ccccc3Cl)noc2C)c1	-22.3%	2.5%	-8.2%	x	6.7%	3.1%
OCc1ccccc1OCCOc1ccc(Cl)c2cccnc12	u	-9.5%	-15.2%	3.47*	-24.8%	0.0%
CCn1c(C)nc2cc(C(=O)OC(C(F)(F)C(F)F)C(F)(F)C(F)F)ccc21	-5.1%	20µM*	-1.0%	x	-2.4%	14.2%
COCCn1c(C)cc(C(=O)COC(=O)C23CC4CC(CC(O)(C4)C2)C3)c1C	14.6%	12.6µM*	4.3%	i	9.5%	16.3%
COc1ccccc1-c1nc(-c2cccc(C)c2)no1	14.6%	12.6µM*	-5.0%	9.44*	u	8.7%
CCCCCC/C=C\CCCCCCCc1cccc(O)c1C(=O)O	-5.8%	x	1.58µM*	x	u	x
C[C@@]1(C(=O)O)CCC[C@@H]1C(=O)O	4.5%[11.5 µM]	3.2%[11.4 µM]	5.5%[11.4 µM]	x	8.7%[11.4 µM]	-16.4%[11.4 µM]
O=C(C1CCCN1S(=O)(=O)c1cccc2cccnc12)N1CCc2ccccc21 (configuration not stated)	3.9%	1.1%	-2.4%	x	-0.3%	-4.7%
CNC(=O)c1cc2c(=O)n3cccc(C)c3nc2n1C	2.3%	2.7%	0.7%	>57	3.16µM*	u
Cc1cc(=O)oc2cc(O)cc(O)c12	-12.8%	x	-22.3%	x	12.6µM*	i
SMILES	ERK AVP inh	FLuc inh	ALOX15 inhib	Bst PK mod	HSD17B inh	HADH2 inh
COC(=O)[C@@]1(Cc2ccc(OC)cc2)[C@H]2c3cc(C(=O)N4CCCC4)n(Cc4nc5ccccc5[nH]4)c3C[C@H]2CN1C(=O)c1ccccc1	-14.2%	x	x	x	u	u
Cn1ccnc1-c1nc2ccccc2[nH]c1=O	-21.6%	0.3%	10.6%	>57	31.6µM*	u
COc1ccc(C(=O)N2CCC[C@@]3(CCN(C)C3)C2)cc1	-20.4%	2.4%[11.4 µM]	-3.7%	x	1.3%	-2.1%
OCCNCCCCCOc1ccc(F)cc1	-1.6%	0.7%	3.1%	x	-4.0%	-2.5%
O=C(c1cnccn1)N1CCC[C@@]2(CCN(Cc3nccs3)C2)C1	0.6%	0.3%[11.4 µM]	8.1%	x	-1.8%	-1.7%
C#CCCCO/N=C1/C[C@@H](O)[C@@H](O)[C@@H]2[C@H]3C(=O)N(c4ccc(F)cc4F)C(=O)[C@@H]3CC[C@@H]12	4.6%[11.5 µM]	-0.2%[11.4 µM]	-0.8%[11.4 µM]	x	1.8%[11.4 µM]	-4.2%[11.4 µM]
Cc1cc(C)cc(/C=C/C2OCC(O)C2Oc2ccc(C3CCCC3)cc2)c1 (configuration not stated)	-4.4%[11.5 µM]	x	2.4%[11.4 µM]	x	1.2%[11.4 µM]	9.4%[11.4 µM]
CN1C[C@@H](O)[C@@H](O)[C@@H](O)[C@@H]1CO	x	3.0%	x	x	x	9.6%
COc1ncc2nc(C)c(=O)n(C[C@H]3CCCO3)c2n1	-11.7%	-2.7%[11.4 µM]	-2.6%	x	-17.0%	2.1%
O=C(O)c1cc(-c2ccc3c(c2)OCO3)nc2ccccc12	-11.2%	-27.4%	-8.0%	>11.4	-0.8%	-14.2%
CCOC(=O)C1CCN(c2nc3ccccc3nc2C(C#N)C(=O)OC(C)COC)CC1 (configuration not stated)	x	1.6%[25.5 µM]	x	5.59*	x	x
